Screening data deposited in PubChem BioAssay by National Center for Advancing Translational Sciences (NCATS).
Rows were chosen to be rich in hits. Some 4.6% of all compounds tested hit in one or more screens of this group.
GPR32 ag: GPR32 (DRV1) agonism, beta-arrestin recruitment; AID 1346428; CHO-K1 GPR32 beta-arrestin PathHunter luminescence, 90 min; zero percent set by DMSO-only wells; activation, % at 76.9 µM; 2.5% of 48,000 active;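 active = activation of at least 60% and not above a set upper limit, about 1 call in 100 departs from these limits; inconclusive = activation of 40% to 60%, or above that upper limit; inactive = activation under 40%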; also: 0% is about no effect
Target sequence (O75388 whole entry, looked up): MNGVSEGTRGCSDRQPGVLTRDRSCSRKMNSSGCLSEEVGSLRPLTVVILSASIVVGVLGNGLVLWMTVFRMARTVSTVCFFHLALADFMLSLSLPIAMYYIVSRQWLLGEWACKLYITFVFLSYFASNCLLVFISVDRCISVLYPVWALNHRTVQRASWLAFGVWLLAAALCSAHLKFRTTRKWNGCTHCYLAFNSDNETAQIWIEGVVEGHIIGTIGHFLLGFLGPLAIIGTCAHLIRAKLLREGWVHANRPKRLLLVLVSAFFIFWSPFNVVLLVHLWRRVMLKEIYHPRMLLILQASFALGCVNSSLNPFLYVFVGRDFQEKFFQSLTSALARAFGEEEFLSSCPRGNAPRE
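Agonism was scored by beta-Gal fragment complementation (chemiluminescent read, 1 h detection at ambient temperature) reporting beta-arrestin binding to GPR32 in engineered CHO-K1 cells. Compound treatment lasted 90 min at 37 C, normalized to a DMSO basal control.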
HTT prom inh: inhibitors of huntingtin promoter activity | HEK293 HTT promoter firefly luciferase reporter, 24 h | 0.93% of 48,000 active | Potency, µM (doses to about 57.5 µM), without a hit: at the highest dose activity change, negative = inhibition, hits mostly inhibitors | AID 1508623; also: potency is read from the fitted curve at half-maximal effect; nearly all actives have a fitted effect of over 50% in size
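Quantitative HTS used concentration series of up to 57.5 uM final on HEK293 luciferase reporter cells, 24 h at 37 degrees C. Readout was Dual-Glo firefly luminescence.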
NTMT1 inhibitor: inhibitors of human N-terminal methyltransferase NTMT1; Q9BV86; NTMT1 MTase-Glo SAH luminescence, purified enzyme; Potency, µM (top dose mostly 114 µM), for inactives: top-dose activity change, negative = inhibition, most hits filed as inhibitors; 2.5% of 59,000 active; AID 1645870;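 also: potency is read from the fitted curve at half-maximal effect; plate controls were DMSO vehicle for no effect and no enzyme for full effect; nearly all actives have a fitted effect of over 65% in size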
Target sequence (Q9BV86 whole entry, looked up): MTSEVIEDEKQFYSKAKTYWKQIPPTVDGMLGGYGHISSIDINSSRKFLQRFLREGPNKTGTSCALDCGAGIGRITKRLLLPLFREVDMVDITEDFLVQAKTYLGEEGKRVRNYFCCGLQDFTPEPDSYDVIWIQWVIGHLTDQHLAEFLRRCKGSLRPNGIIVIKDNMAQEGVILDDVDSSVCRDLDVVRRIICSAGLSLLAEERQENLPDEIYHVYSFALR
HTT-AS promoter: activators of huntingtin-antisense promoter activity. Potency, µM (series often up to 57.5 µM), for the others: top-dose activity change, positive = activation, usual class: activators. AID 1508624. 0.24% of 48,000 active. HEK293 HTT-AS promoter firefly luciferase reporter, 24 h; response scale: percent change from vehicle, -100% = no light; also: potency is read from the fitted curve at half-maximal effect; nearly all actives have a fitted effect of over 55% in size
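HEK293 Fluc reporter, 2,500 cells/well, 24 h pre-culture; cpds up to 57.5 uM final, 24 h 37 degrees C; Dual-Glo, 10 min RT; normalized vehicle = 0%, zero RLU = -100%.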
* = called active by the depositor; ? = inconclusive; nt = no result shown; ! = not confirmed by another sample; [ ] = another dose, or the depositor's remark. Unless noted, calls follow the shape of the dose curve; as a rule, active = well fitted curve in the direction sought with a large enough effect; inconclusive = small, poorly fitted or top-dose-only effect, or another doubt; inactive = no such curve, though single readings can be large; an effect the other way counts as inactive or inconclusive.

SMILES	GPR32 ag	HTT prom inh	NTMT1 inhibitor	HTT-AS promoter
CC(=O)N1CCCc2cc(S(=O)(=O)N3CCCC(C(=O)N4CCN(c5ccccc5)CC4)C3)ccc21 (stereo not given)	16	11µM*	0%	-24%
O=C(O)Cn1nnc(-c2ccc(CN(CCCCOc3ccc(CN4CCCC4)cc3)CCc3ccccc3)cc2)n1	nt	nt	-6%[57.5 µM]	nt
Nc1ccc(C(=O)O)c(O)c1	-9	4%	36%[57.5 µM]	1%
O=C(Nc1ccc(O)c(-c2nc3ccccc3o2)c1)c1ccco1	84*	-1%	19%	0%
CCCN(c1ccccc1CC)S(=O)(=O)c1ccc2c(c1)CC(C)N2C(=O)C1CC1 (stereo not given)	-20	22µM*	7%	-58%
CC(C)CCNS(=O)(=O)c1ccc(N2CCCCS2(=O)=O)cc1	10	14µM*	1%	-21%
O=C(Nc1ccc([S+](=O)([O-])Nc2nccs2)cc1)c1ccccn1	nt	nt	9%	nt
CC(O)C(C)n1ncn(-c2ccc(N3CCN(c4ccc(OCC5COC(Cn6cncn6)(c6ccc(Cl)cc6Cl)O5)cc4)CC3)cc2)c1=O (stereo not given)	nt	nt	7%[57.5 µM]	nt
C=C(NC(=O)C(=C)NC(=O)c1csc(C2=NC3c4csc(n4)C4NC(=O)c5csc(n5)C(C(C)(O)C(C)O)NC(=O)C5CSC(=N5)/C(=C/C)NC(=O)C(C(C)O)NC(=O)c5csc(n5)C3(CC2)NC(=O)C(C)NC(=O)C(=C)NC(=O)C(C)NC(=O)C(C(C)CC)NC2C=Cc3c(C(C)O)cc(nc3C2O)C(=O)OC4C)n1)C(N)=O (stereo not given)	nt	nt	26%[57.5 µM]	nt
Cc1ccc(C)c(N2CCN(C(=O)C3CCN(c4nc(-c5ccc(C(C)C)cc5)no4)CC3)CC2)c1	-18	0.11µM*	-1%	-93%
COc1cccc(NS(=O)(=O)c2ccc3c(c2)n(C)c(=O)n3C)c1	86*	-32%	-10%	-33%
Cc1cc(Nc2ccc(C(C)C)cc2)nc(-n2nc(C)cc2C)n1	-5	?	-4%	-18%
COc1ccc(-c2nc3scc(CCNC(=O)c4cccc(Br)c4)n3n2)cc1	71*	-18%[11.5 µM]	23%	-12%
CC(=O)Nc1ccc2nc(SCCOc3ccccc3)sc2c1	118*	14%	-11%	16%
CCOC(=O)N1CCc2c(sc(NCc3sccc3C)c2C(=O)Nc2ccccc2OCC)C1	63*	?	-16%	-9%
CCCCCCCCCC(=O)N[C@@H](Cc1c[nH]c2ccccc12)C(=O)N[C@H](CC(N)=O)C(=O)N[C@@H](CC(=O)O)C(=O)N[C@@H]1C(=O)NCC(=O)N[C@@H](CCCN)C(=O)N[C@@H](CC(=O)O)C(=O)N[C@H](C)C(=O)N[C@@H](CC(=O)O)C(=O)NCC(=O)N[C@H](CO)C(=O)N[C@@H]([C@@H](C)CC(=O)O)C(=O)N[C@@H](CC(=O)c2ccccc2N)C(=O)O[C@@H]1C	nt	0%	7%[57.5 µM]	-7%
Cc1oc(-c2cccc(Cl)c2)nc1CS(=O)(=O)CC(=O)NCc1ccccc1Cl	19	-12%	89µM*	-18%
COCCCNC(=O)c1sc2nc(C)c(C(=O)Nc3ccc(Cl)cc3)c(-c3ccc(Br)cc3)c2c1N	64*	-28%	9%	-3%
FC(F)(F)c1ccccc1-c1nc(NCc2ccc(-c3cccc4ccccc34)cc2)c2ccccc2n1	nt	nt	11%	nt
Cc1nc([C@](C)(O)CO)sc1-c1cnc(N)c(O[C@H](C)c2cc(F)ccc2-n2nccn2)c1	nt	nt	-3%[57.5 µM]	nt
COc1c(C)c(OCC=C(C)C)cc2c1COC2=O	nt	nt	-7%[57.5 µM]	nt
C=C1[C@H](OC(C)=O)[C@H]2[C@@H](OC(C)=O)[C@](C)(OC(C)=O)C[C@]2(OC(C)=O)C(=O)[C@H](C)/C=C/C(C)(C)C(=O)[C@H](OC(=O)C(C)C)[C@H]1OC(C)=O	nt	nt	6%[12.6 µM]	nt
COc1cc2nccc(Oc3ccc(NC(=O)c4cn(C(C)C)c(=O)n(-c5ccc(F)cc5)c4=O)cc3F)c2cc1OC	nt	nt	22%	nt
COc1ccc(CNc2oc(-c3ccc(COc4ccc(Cl)cc4)o3)nc2C#N)cc1	-20	22µM*	6%	-60%
CCCC1CCC(C(=O)Nc2ccc(S(=O)(=O)Nc3nccs3)cc2)CC1 (stereo not given)	nt	nt	9%	nt
SMILES	GPR32 ag	HTT prom inh	NTMT1 inhibitor	HTT-AS promoter
O=[N+]([O-])c1ccccc1-c1nc(NCc2ccc(-c3cccnc3)cc2)c2ccccc2n1	nt	nt	11%	nt
COc1cc(NS(=O)(=O)c2ccc3[nH]c4c(c3c2)CCCCCC4)cc(OC)c1	102*	?	10%	-28%
COc1cc2ncnc(Nc3ccc(NC(=O)c4ccccc4)cc3)c2cc1OC	nt	nt	16%	nt
CCOC(=O)c1c(C)[nH]c(C)c1S(=O)(=O)N(C)CC(=O)NCc1cccc(Br)c1	101*	-41%	-20%	-16%
CC(C)C(=O)Nc1cccc(C(F)(F)F)c1	61*	-3%	-8%[57.5 µM]	0%
Cn1c(-c2ccc(S(=O)(=O)N3CCCC3)cc2)csc1=Nc1ccc(Cl)c(Cl)c1	-6	5µM*	?	-74%
c1nc(NCc2ccc3c(c2)OCO3)c2cc(-c3ccoc3)ccc2n1	nt	nt	1%	nt
O=C(NCCc1csc(-c2ccc(F)cc2)n1)c1ccco1	109*	-12%	-26%	-4%
CCOc1ccc(-c2nnc(SCC(=O)Oc3ccccc3)o2)cc1	-2	2.8µM*	13%	-89%
Cc1ccc(Cc2nc3ccccc3nc2SCC(=O)N2CCCCC2C)cc1 (stereo not given)	-16	28µM*	-3%	-44%
COc1ccc(C(=O)NCCn2cc(SCc3cccc(F)c3)c3ccccc32)cc1OC	36	25µM*	-12%	-58%
FC(F)(F)c1ccccc1-c1nc(NCc2cccc(Cl)c2)c2ccccc2n1	nt	nt	-8%	nt
CN1CCC(CNc2ccc3ncc(-c4cccc(OC(F)(F)F)c4)n3n2)CC1	nt	?	16µM*	-30%
C/C(=C\c1ccsc1)C1Nc2cccc3cccc(c23)N1	nt	nt	15%	nt
Cc1ccc(S(=O)(=O)Nc2cccnc2C(=O)Nc2nc(-c3ccccc3)cs2)cc1	nt	nt	23%	nt
Cn1cccc1CN=C1NC2=C(C(=O)CCC2)C(c2[nH]ncc2Cl)N1 (stereo not given)	nt	nt	-1%	nt
COc1ccc(OC)c(CNC(=O)c2ccc3c(c2)c(C)c(C)n3C)c1	-24	-5%	89µM*	-11%
CCOC(=O)c1nn(-c2ccc(OC)cc2)c(=O)c2c(N)scc12	nt	nt	13µM*	nt
CCCOc1ccc(C(=O)Nc2ccc(NC(=O)c3ccccc3)c(C)c2)cc1	-7	-6%	-2%	-8%
CC(=O)OC/C(=C/C(=O)O)CC[C@@H]1C(C)=CC(=O)[C@@H]2C(C)(C)CCC[C@@]12C	nt	nt	3%[29.8 µM]	nt
CC(C)(C)C1CCc2oc3ccc(NS(=O)(=O)c4ccc(C(=O)O)cc4)cc3c2C1 (stereo not given)	47	-9%	50µM*	-11%
CCN(CC)CCn1c(-c2ccccc2)csc1=Nc1ccccc1	85*	-5%[11.5 µM]	-2%	16%
CCc1c(C(=O)NNC(=O)[C@@H](O)c2cc(F)cc(F)c2)ccc(O)c1C	nt	nt	18%	nt
CCn1c(=O)sc2cc(NS(=O)(=O)c3ccc(F)c(C)c3)ccc21	18	14µM*	20%	-52%
CN(C)CCCNc1c2ccccc2nc2c1[nH]c1ccccc12	nt	nt	35µM*	nt
O=C(Nc1nc2cc(C(F)(F)F)cc(NC3CC3)n2n1)c1cccnc1	nt	nt	3%[57.5 µM]	nt
